Test results: PubChem BioAssay (NCI)
Compounds without any hit were thinned out: in the full panel of roughly 83,000, 20% have a hit.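 Note: values are percent growth. 100 is the growth of untreated cells, values between 100 and 0 indicate rising inhibition; between -100 and 0 indicates cell death.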 Values without a mark were called inactive. Calls of active or inactive are those of the source. The calls were made as follows: active = growth percent below 10; inactive = the rest.

Key:
Test in all cases: NCI-60 one-dose screen, 48 h (100 = growth as untreated, 0 = no growth, -100 = all killed)
Conditions in all cases: 10 µM unless noted
[1] = test system: SR leukemia
[2] = test system: RPMI-8226 leukemia
[3] = test system: OVCAR-8 ovarian
[4] = test system: OVCAR-5 ovarian
[5] = test system: OVCAR-4 ovarian
[6] = test system: SK-OV-3 ovarian
[7] = test system: OVCAR-3 ovarian
[8] = test system: NCI/ADR-RES ovarian
[9] = test system: T-47D breast
[10] = test system: BT-549 breast
[11] = test system: MDA-MB-435 melanoma
[12] = test system: SW-620 colon
[13] = test system: MCF7 breast
[14] = test system: HCT-116 colon
[15] = test system: KM12 colon
[16] = test system: HS 578T breast
[17] = test system: HCC-2998 colon
[18] = test system: IGROV1 ovarian

Structure (SMILES)	growth [1]	growth [2]	growth [3]	growth [4]	growth [5]	growth [6]	growth [7]	growth [8]	growth [9]	growth [10]	growth [11]	growth [12]	growth [13]	growth [14]	growth [15]	growth [16]	growth [17]	growth [18]
C/C(Cc1ccccc1)=N\O	101%	83.3%	107%	107%	117%	128%	105%	107%	117%	107%	98.3%	98.4%	107%	101%	103%	–	–	–
C=CC1=NC(C)(C)CC(C)O1 (stereo unspecified)	113%	105%	113%	104%	98.6%	108%	113%	112%	92.2%	109%	94.7%	104%	93.4%	107%	109%	107%	110%	–
Cc1ccc(O)c(N)c1	113%	55.7%	104%	115%	111%	–	118%	107%	92.8%	95.2%	112%	121%	99.9%	111%	110%	106%	110%	–
COc1cc(-c2ccc(NC(=O)CC(C)=O)c(OC)c2)ccc1NC(=O)CC(C)=O	93.7%	95.2%	94.8%	98.3%	–	101%	110%	95.2%	108%	83.6%	105%	104%	106%	105%	106%	117%	100%	112%
CCOC(=O)CNC	93.2%	99.7%	91.3%	97.2%	96.5%	106%	111%	100%	97.2%	109%	98.7%	–	93.8%	108%	107%	121%	96%	–
Cc1cc(C(=O)NN)c(C#N)c(=O)[nH]1	116%	91.2%	100%	106%	107%	–	112%	99.1%	96.3%	109%	119%	102%	–	100%	122%	121%	112%	–
O=Cc1ccc(O)c(O)c1	82.9%	87.5%	95.8%	96.2%	97.1%	–	96.3%	93.1%	83.2%	101%	102%	113%	96.5%	98.5%	91.2%	133%	93.3%	88.8%
CS(=O)(=O)c1ccc(/C=C\C(=O)O)cc1	62.3%	98.8%	104%	105%	–	106%	102%	104%	103%	102%	101%	81.5%	95.8%	93.7%	94%	81.7%	110%	120%
NNc1ncnc2nc[nH]c12	32.5%	13.4%	16.4%	63.7%	44.6%	–	79%	42.7%	62.2%	85%	51.3%	41.6%	33%	24%	46%	84.8%	78%	–
CC(=O)CSc1ncnc2nc[nH]c12	87.8%	76.6%	99.2%	95.8%	66.9%	–	91.5%	101%	82%	102%	–	96%	74.7%	88.7%	123%	116%	97.5%	–
CC(=O)/C(C)=N\OC(=O)Nc1ccccc1	106%	102%	106%	93.1%	97.7%	90.3%	104%	101%	94.4%	101%	103%	–	93.5%	102%	101%	107%	94.7%	–
O=C(OCC1CCCO1)c1ccc([N+](=O)[O-])cc1 (stereo unspecified)	116%	103%	99.2%	109%	117%	97.9%	111%	103%	84.8%	–	109%	91.8%	95.6%	103%	–	96.7%	117%	–
OCc1cccnc1	95.1%	102%	95.2%	99.6%	115%	107%	114%	115%	106%	106%	97.2%	102%	94%	107%	105%	97.2%	107%	–
CCOC(=O)C(=O)CC(=O)c1ccccc1	79.7%	98.4%	101%	95.1%	104%	111%	106%	93.1%	105%	109%	106%	98.4%	96.7%	97.9%	96.3%	106%	101%	–
CC(C)Sc1ncnc2nc[nH]c12	122%	118%	107%	101%	115%	–	120%	102%	100%	–	97.4%	–	98.1%	103%	128%	139%	108%	–
NC(CSSCC(N)C(=O)O)C(=O)O (stereo unspecified)	-20.7% (active)	53.6%	2.42% (active)	-5.59% (active)	35.4%	–	4.66% (active)	84.8%	54.7%	–	-15.1% (active)	21.7%	20.4%	18.6%	–	50.3%	9.17% (active)	31.8%
CN(C)c1ncnc2c1cnn2C	109%	89%	94.7%	97.5%	102%	–	104%	99.9%	88.2%	99.9%	103%	98.7%	94%	105%	104%	99.1%	98%	–
Cc1[nH]n(-c2ccccc2)c(=O)c1C=NC(=S)C(N)=S	89.9%	94.6%	99.9%	109%	104%	96%	108%	101%	102%	108%	109%	104%	100%	89.5%	103%	92.1%	102%	–
C=CCC(O)C=C (stereo unspecified)	84.4%	105%	101%	108%	–	94%	108%	103%	95.6%	104%	111%	104%	98.2%	105%	102%	101%	113%	103%
C/C=C/C1OCC(CC)C(CCC)O1 (stereo unspecified)	102%	94.5%	103%	98.7%	110%	108%	106%	108%	107%	108%	107%	105%	95.8%	103%	102%	107%	124%	–

Structure (SMILES)	growth [1]	growth [2]	growth [3]	growth [4]	growth [5]	growth [6]	growth [7]	growth [8]	growth [9]	growth [10]	growth [11]	growth [12]	growth [13]	growth [14]	growth [15]	growth [16]	growth [17]	growth [18]
CCN(CC)CCCC(C)NC(=S)N/N=C(\C)c1ccccn1 (stereo unspecified)	17.7%	58.9%	36.1%	55.1%	–	52.3%	51%	93.7%	56.7%	65.5%	54.8%	47.5%	25.7%	23.9%	36.4%	92.6%	56.8%	–
CCOC(C=O)OCC	89.9%	99.1%	102%	102%	–	106%	109%	107%	–	103%	102%	108%	95.4%	105%	104%	109%	99.1%	108%
CCOC(OCC)C(=O)c1ccccc1	132%	99.8%	89.8%	94.1%	–	105%	99.9%	108%	103%	101%	109%	92.3%	94.4%	108%	99.4%	94.3%	112%	105%
CCCCCCCCCCCCCCCCOc1ccccc1NC(=O)CC(C)=O	107%	64%	113%	102%	–	111%	118%	100%	111%	90.9%	102%	–	91.9%	97.5%	94.5%	118%	104%	88.4%
CC(O)C(F)(F)C(F)(F)C(F)(F)F (stereo unspecified)	97.6%	128%	110%	98.7%	–	118%	121%	110%	110%	107%	110%	–	101%	100%	114%	105%	111%	114%
CC(C)(C)NCCC(O)c1cc(C(F)(F)F)nc2c(C(F)(F)F)cccc12 (stereo unspecified)	121%	95.7%	83.6%	77.8%	–	89.3%	75.9%	84.6%	86.8%	86.5%	82.3%	89.6%	92.6%	56.8%	58.7%	65.5%	–	71.7%
COC1OC(C(O)C(O)CO)C(O)C(O)C1O (stereo unspecified)	97.7%	93.3%	105%	88.7%	–	95.6%	109%	106%	–	91%	105%	105%	97.1%	90.5%	106%	109%	107%	103%
COc1nc(Nc2cccc(C(F)(F)F)c2)nc(OC)n1	95%	94.7%	96%	116%	–	97.9%	103%	104%	92.5%	–	–	110%	97.9%	97%	97.8%	98.6%	108%	93.1%
NC(=O)NCCO	96.2%	101%	99.8%	106%	–	110%	106%	97.7%	–	101%	101%	103%	98.3%	109%	101%	94.2%	102%	105%
O=C(O)Cc1ccc(Cl)cc1	44.8%	99.1%	97.7%	111%	–	121%	150%	109%	117%	105%	97.3%	111%	–	77.4%	113%	99.6%	108%	109%
O=C(Nc1ccccc1)c1ccco1	100%	105%	101%	110%	–	103%	114%	107%	103%	98.1%	109%	104%	95.5%	92.3%	117%	103%	84%	105%
CC(=O)C[n+]1ccc(C)cc1Sc1ccccc1C	130%	98.6%	88.7%	90%	–	108%	102%	101%	82.2%	90%	101%	100%	90.3%	92.9%	94.1%	95.7%	108%	120%
Cc1ccc(C)c(CN(C)C)c1O	118%	121%	98.2%	102%	–	107%	113%	99.3%	120%	99.2%	109%	97.1%	102%	112%	97.4%	105%	102%	110%
CC(=O)Nc1ncc(S(=O)(=O)c2ccc([N+](=O)[O-])cc2)s1	96.4%	100%	103%	109%	–	94%	120%	118%	91.4%	108%	111%	101%	105%	98.9%	116%	–	128%	112%
C1=NCCc2ccccc21	97%	99%	99.1%	105%	–	93%	100%	106%	86%	–	111%	98.5%	90.3%	89.7%	110%	83.8%	112%	105%
Cn1c(=O)c2[nH]c(CCCCC(=O)O)nc2n(C)c1=O	112%	91.2%	101%	112%	–	113%	113%	108%	113%	106%	110%	101%	–	106%	106%	–	111%	110%
COc1ccc(C)cc1NC(=O)SC(C)C	95.3% [100 µM]	99% [100 µM]	105% [100 µM]	102% [100 µM]	–	111% [100 µM]	116% [100 µM]	103% [100 µM]	89.7% [100 µM]	101% [100 µM]	101% [100 µM]	99.8% [100 µM]	87% [100 µM]	104% [100 µM]	101% [100 µM]	102% [100 µM]	98.5% [100 µM]	102% [100 µM]
O=C1CSc2ccccc2N1	105%	95.2%	94.9%	116%	–	112%	115%	98.8%	107%	117%	–	99.2%	98.5%	111%	109%	–	99.6%	105%
CCc1ccccc1C(=O)N(CC)CC	96.3%	103%	105%	99.4%	–	118%	110%	109%	92.8%	102%	104%	105%	91%	92.9%	103%	110%	104%	103%
O=S(=O)(O)c1cccnc1	100%	66.4%	104%	119%	–	103%	111%	128%	106%	111%	102%	98.9%	99.9%	126%	101%	110%	153%	132%
